# Out of some 310,000 compounds screened, about 14,000 (4.5%) showed an effect of 50% or more. Effects have a minus sign here. This excerpt belongs to a sample that is enriched for strong results.
# Molecular target: human ether-à-go-go-related gene (hERG) potassium channel (human, UniProt Q12809)
# Assay: primary screen, population patch clamp on CHO cells stably expressing hERG; higher = less effect of the substance
# 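Note: peak tail current of the secondary pulse compared with the same well before compound.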
# human ether-à-go-go-related gene (hERG) potassium channel, sequence (Q12809 whole entry, looked up): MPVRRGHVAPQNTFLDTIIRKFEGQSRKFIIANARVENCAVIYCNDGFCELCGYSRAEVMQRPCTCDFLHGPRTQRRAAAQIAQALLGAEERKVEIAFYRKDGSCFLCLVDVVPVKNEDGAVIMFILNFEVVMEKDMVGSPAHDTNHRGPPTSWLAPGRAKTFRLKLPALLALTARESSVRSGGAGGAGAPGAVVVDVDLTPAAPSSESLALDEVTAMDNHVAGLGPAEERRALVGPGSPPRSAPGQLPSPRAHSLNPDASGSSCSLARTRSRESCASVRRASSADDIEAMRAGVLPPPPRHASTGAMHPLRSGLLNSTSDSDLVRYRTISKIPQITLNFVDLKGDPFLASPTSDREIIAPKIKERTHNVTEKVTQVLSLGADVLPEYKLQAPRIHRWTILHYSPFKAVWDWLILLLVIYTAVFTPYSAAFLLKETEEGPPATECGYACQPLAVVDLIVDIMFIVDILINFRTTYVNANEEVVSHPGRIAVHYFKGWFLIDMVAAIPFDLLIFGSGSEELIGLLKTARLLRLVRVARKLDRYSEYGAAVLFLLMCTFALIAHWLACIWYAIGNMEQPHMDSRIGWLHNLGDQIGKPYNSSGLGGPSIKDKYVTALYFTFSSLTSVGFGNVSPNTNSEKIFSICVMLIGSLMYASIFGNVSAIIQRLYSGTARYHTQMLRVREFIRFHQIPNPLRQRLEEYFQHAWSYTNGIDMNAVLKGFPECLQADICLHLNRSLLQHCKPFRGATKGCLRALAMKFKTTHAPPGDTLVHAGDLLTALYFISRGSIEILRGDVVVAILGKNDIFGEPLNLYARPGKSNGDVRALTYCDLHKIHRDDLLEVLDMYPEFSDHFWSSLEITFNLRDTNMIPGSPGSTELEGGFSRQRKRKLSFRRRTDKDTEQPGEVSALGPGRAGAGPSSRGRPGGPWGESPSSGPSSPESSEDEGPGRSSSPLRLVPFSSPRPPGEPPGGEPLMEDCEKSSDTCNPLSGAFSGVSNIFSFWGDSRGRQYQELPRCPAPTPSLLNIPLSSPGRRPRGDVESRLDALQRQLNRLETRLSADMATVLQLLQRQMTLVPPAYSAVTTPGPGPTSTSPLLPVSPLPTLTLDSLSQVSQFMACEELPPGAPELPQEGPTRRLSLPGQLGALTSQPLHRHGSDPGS
row,Compound,"hERG current change (%, negative = inhibition) at 10uM [%]"
1,Cc1cc(C)cc(N2C(=O)CC(N(C(=O)c3ccco3)c3cc(C)cc(C)c3)C2=O)c1 (centres unmarked),12.8
2,CC1CCN(CC(O)COCCOc2ccc(Br)cc2)CC1.Cl (centres unmarked),-64.3
3,Cc1cc(C)nc(/N=C(\N)Nc2ccc(S(=O)(=O)Nc3nccc(C)n3)cc2)n1,19.8
4,Cc1ccc(C(=O)N/C(=C/c2cccnc2)C(=O)NCc2ccco2)cc1,-41.7
5,CC(C)[C@@H](C(=O)NCc1ccco1)N1C(=O)N2CCc3c([nH]c4ccccc34)[C@@]2(C)C1=O,-15.6
6,Clc1ccc(OCCN2CCN(c3ncnc4sccc34)CC2)cc1,-81.2
7,O=C(N/N=C/c1ccccn1)c1cc(Br)ccc1O,-54.9
8,CCCc1ncc(CN2CCCC(C(=O)Nc3ccc(-c4cccc(OC)c4)cc3)C2)cn1 (centres unmarked),-39.7
9,COc1ccc(CNCc2ccc(C)cc2)c(OC)c1.O=C(O)C(=O)O,-31.3
10,O=C(c1cccc(N2C(=O)C3CC=CCC3C2=O)c1)N1CCCCCC1 (centres unmarked),-3.26
11,O=C(Cc1ccsc1)NNC(=O)c1ccccc1O,7.87
12,Cc1ccccc1-n1c(C)nc2sccc2c1=O,-2.18
13,O=C(c1ccccc1Oc1ccccc1)N1CCN(c2ccc(F)cc2)CC1,-33.9
14,O=C(O)CCC(=O)Nc1ccc(F)cc1,12.7
15,CC(C)OC(=O)c1cc(C(=O)c2cc(F)ccc2O)coc1=N,-7.34
16,COC(=O)C(CC(C)C)NC(=O)CNC(=O)c1ccccc1C (centres unmarked),3.34
17,OC1CCCN(Cc2nc(Cc3ccccc3Cl)no2)C1 (centres unmarked),9.94
18,COC(=O)c1cc(S(=O)(=O)NCC2CCN(Cc3cccc(F)c3)CC2)cn1C,-18.5
19,Cc1ccc(-c2nnc(N3CCN(CCO)CC3)c3ccccc23)cc1,-58.4
20,COc1ccccc1/C=C/CN1CCCC(CO)(Cc2cccc(Cl)c2)C1 (centres unmarked),-69.6
21,Cc1ccc(NC(=O)CCSc2nnc(C)o2)cc1,2.48

row,Compound,"hERG current change (%, negative = inhibition) at 10uM [%]"
1,CC(C)CCn1c(SCC(=O)Nc2ccccc2C(F)(F)F)nc2nccnc2c1=O,-21.6
2,COc1ccc(CNCc2cc(OC)ccc2OC)cc1.O=C(O)C(=O)O,-30.3
3,O=C1N/C(=N/c2ccccn2)SC1Cc1ccccc1 (centres unmarked),-13.7
4,O=c1ccn(Cc2ccccc2Cl)cc1,8.8
5,Cc1ccc2cc(CN(CC3CCCO3)C(=O)NC3CCCCC3)c(=O)[nH]c2c1C (centres unmarked),-55.4
6,COc1ccc(CCN(C)C(=O)c2cc(-c3ccccc3)nc3ccc(C)cc23)cc1OC,-52.1
7,COc1ccc(/C(O)=C2/C(=O)C(=O)N(CCN(C)C)C2c2ccc(C)cc2)cc1Cl (centres unmarked),5.16
8,Cc1cccc(NC(=S)N2CCCN(c3ncccc3[N+](=O)[O-])CC2)c1,-16.7
9,O=C(O)C(=O)O.c1ccc(OCCN2CCOCC2)cc1,12
10,CCN(CC)c1ccc(N=Cc2c(O)n(-c3ccc(Cl)cc3)c(=O)[nH]c2=O)cc1,14.5
11,NC(=O)NC(=O)CSc1ccccc1,17.1
12,Cc1ccc(C)c2[nH]c(=O)c(CN(Cc3ccco3)C(=O)Nc3ccccc3)cc12,1.89
13,Cc1ccc(CN2CC[C@H]3C=CCc4cccc(c43)C2)cc1,-22.1
14,CCCCC(=O)Nc1ccc2c(c1)nc(CCN1CCN(c3ccccn3)CC1)n2C,-56.5
15,COc1ccc(-c2nn(CCC#N)cc2C(=O)Nc2cccc([N+](=O)[O-])c2)cc1OC,-57.9
16,CC1(C)Cc2c(sc(NC(=O)COc3ccc(Cl)cc3)c2C(N)=O)C(C)(C)N1,0.951
17,CC(C)c1nnc(NC(=O)CC(C)c2ccccc2)s1 (centres unmarked),1.39
18,COc1ccc(/C=C/c2cc(C(F)(F)F)[nH]c(=O)n2)cc1OC,-6.91
19,CC1CCC2(CC1)NC(=O)N(CC(=O)N1CCN(C(=O)c3cccs3)CC1)C2=O (centres unmarked),-9.44
20,O=C(CCn1c(=O)oc2ccccc21)NCCCN1CCOCC1,16.9
21,Cc1ccccc1OCc1nnc(SCCN2CCCC2)n1-c1ccccc1.Cl,-65.3

row,Compound,"hERG current change (%, negative = inhibition) at 10uM [%]"
1,Cc1cc(C)nc(N/C(=N\S(=O)(=O)Cc2ccccc2)Nc2cccc(Cl)c2C)n1,-3.72
2,O=C(NCCN1CCCCC1)/C(=C/c1ccco1)NC(=O)c1ccccc1,-40.6
3,O=C(CNC(=S)N(Cc1ccccc1)Cc1cccnc1)NCCc1ccccc1,-41.3
4,CN(C(=O)COC(=O)CSc1ccc(C(N)=O)cc1[N+](=O)[O-])C1CCS(=O)(=O)C1 (centres unmarked),-11.4
5,O=S(=O)(Nc1ccccc1Cl)c1cc(NC(=S)NCCN2CCOCC2)ccc1Cl,14
6,COc1ccc(Nc2nc(N)c3ccccc3n2)c(OC)c1.Cl,-14.9
7,N#CC1=C2SCN(Cc3ccccc3)CN2C(=O)CC1c1cccs1 (centres unmarked),6.44
8,CCCCCCc1cc2cc(-c3nnc(-c4ccccc4)o3)c(=O)oc2cc1O,5.15
9,CCNC(=O)NS(=O)(=O)c1cnccc1Nc1cccc(Cl)c1,25.1
10,COc1ccc(CCN(C)C(=O)c2ccc(COc3ccccc3)o2)cc1OC,-3.91
11,N#Cc1c(N)nc2c3c(sc(=N)c2c1N)NC(=O)CC3c1c(F)cccc1Cl (centres unmarked),-15.7
12,O=C(c1ccco1)N1CCN(S(=O)(=O)c2ccc(Cl)cc2)CC1,2.47
13,CCn1c(=O)c(C(=O)NNC(=O)c2cccc(Cl)c2)c(O)c2ccccc21,32.4
14,CC(=O)N(Cc1ccccc1)c1ccccc1C(=O)O,13.1
15,CCC(C)(C)n1nnnc1C(c1cc2ccc(OC)cc2[nH]c1=O)N1CCCCC1 (centres unmarked),-26.3
16,CCOC(=O)c1c(C)n(CCN2CCN(C)CC2)c2ccc(OC)cc12.Cl,-20.2
17,Cc1cccc(C(=O)N2CCC(n3nnc4cc(F)ccc43)CC2)c1,-34.8
18,CCOC(=O)C1(CCCc2ccccc2)CCN(C(=O)Cc2nonc2C)CC1,-51.3
19,O=C(Nc1ccc(-c2nnc3n2CCCCC3)cc1)c1cc2ccccc2o1,-71.8
20,Cc1cc(N2CCOCC2)n2cc(-c3ccccc3)nc2n1,-50.1

# — article PMC4336329 (PLoS ONE, 2015)
